Assay outcomes (PubChem BioAssay)
HT1080 IDH1KD tx: kills HT-1080 cells with IDH1 knockdown; hit rate 2% among 360,000; Potency, µM (top dose mostly 46.1 µM), hits mostly cytotoxic; HT-1080 IDH1 knockdown viability, ATP luminescence, 48 h; AID 686971
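Cytotoxicity counter-line: IDH1KD HT-1080, 48 h, CellTiter-Glo. Curves classed by r2, magnitude and activity.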
DT40 TDP1 CPT: DT40-hTDP1 cell growth loss with CPT. chicken DT40 Tdp1-/-;hTDP1 cells + 20 nM CPT, ATP luminescence, 48 h. Potency, µM (titrated, usually from 46.2 µM), actives largely listed as inhibitors. hit rate 12% among 420,000. AID 686979; also: nearly all actives have a fitted effect of over 55% in size
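Chicken DT40 Tdp1-/- cells complemented with human TDP1, 400 cells/well, exposed to compounds plus 20 nM camptothecin for at least 48 h at 37 C; viability read as ATP content by CellTiter-Glo luminescence.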
TDP1 cell noCPT: qHTS for Inhibitors of human tyrosyl-DNA phosphodiesterase 1 (TDP1): qHTS in cells in absence of CPT; Potency, µM (doses to about 46.2 µM), hits mostly inhibitors; hit rate 15% among 420,000; DT40 Tdp1-/- hTDP1 cells, no CPT, ATP luminescence, 48 h; also: nearly all actives have a fitted effect of over 55% in size
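Chicken DT40 Tdp1-/- cells stably complemented with human TDP1 were seeded at 400 cells/well with DMSO in place of 20 nM camptothecin. After compound pinning, cells grew at least 48 hr at 37 °C; viability read by CellTiter-Glo luminescence.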
ALOX12 inh: blocks human arachidonate 12S-lipoxygenase | purified 12hLO, xylenol orange hydroperoxide absorbance | Potency, µM (doses to about 108 µM), most hits filed as inhibitors | hit rate 1.1% among 580,000 | AID 1671190
Target sequence (P18054 whole entry, looked up): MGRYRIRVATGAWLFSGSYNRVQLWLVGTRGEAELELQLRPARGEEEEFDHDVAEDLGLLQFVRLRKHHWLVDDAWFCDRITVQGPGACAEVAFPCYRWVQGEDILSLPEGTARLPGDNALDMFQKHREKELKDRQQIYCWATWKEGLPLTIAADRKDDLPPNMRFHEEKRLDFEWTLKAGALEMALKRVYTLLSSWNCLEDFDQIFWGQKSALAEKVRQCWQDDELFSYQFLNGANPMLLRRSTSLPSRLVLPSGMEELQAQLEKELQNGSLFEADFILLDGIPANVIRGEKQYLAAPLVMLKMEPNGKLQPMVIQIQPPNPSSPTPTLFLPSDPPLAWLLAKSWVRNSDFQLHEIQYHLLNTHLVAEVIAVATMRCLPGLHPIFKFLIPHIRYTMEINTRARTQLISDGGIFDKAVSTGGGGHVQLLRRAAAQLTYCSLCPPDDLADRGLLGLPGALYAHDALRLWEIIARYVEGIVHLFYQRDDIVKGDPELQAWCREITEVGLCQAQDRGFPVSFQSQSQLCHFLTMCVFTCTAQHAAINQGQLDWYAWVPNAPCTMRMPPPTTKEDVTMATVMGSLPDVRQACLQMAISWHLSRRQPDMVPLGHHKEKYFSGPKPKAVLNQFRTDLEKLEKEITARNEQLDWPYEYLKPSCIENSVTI
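Purified human 12hLO (150 nM final) in 25 mM Hepes, 0.01% Triton X-100, pH 7.0 was preincubated 15 min at room temperature with compound. Then 40 uM arachidonic acid was added, 30 min. Hydroperoxide was read by Fe-XO absorbance ratio 573/405 nm.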
HT1080NT lethal: kills 2HG-producing HT-1080-NT fibrosarcoma cells | HT-1080-NT fibrosarcoma viability, CellTiter-Glo ATP luminescence, 48 h | Potency, µM (series often up to 46.1 µM), hits mostly cytotoxic | hit rate 1.6% among 360,000 | AID 686970;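 also: NT is the 2HG producing partner of a matched IDH1 knockdown line; nearly all actives have a fitted effect of over 55% in size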
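Compounds were tested in concentration-response format on HT-1080-NT cells for 48 hours at 37 degrees C. Cell viability came from CellTiter-Glo luminescence; curves were classified by r2, response magnitude and activity.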
IL-1B inflam inh: inflammasome signaling inhibition, IL-1 beta readout. hit rate 4.7% among 360,000. activity change, % at 57.5 µM. THP-1 LPS/ATP IL-1B secretion, AlphaLISA, 16 h; active compounds read low; in the data active = activity change below about -50%; inconclusive = mostly about -30% to -49%
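Secreted IL-1B measured by AlphaLISA bead assay after 16 h compound exposure of THP-1 cells; compounds (final up to 57.5 uM) added 1 h before LPS (250 ng/mL) and ATP (1.25 mM) stimulation; lower signal means less secretion.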
Of the large screens only hits and unclear results are named; the others gave an inactive call. Shown is part of a subset that was picked to be rich in hits. Unless noted, calls follow the shape of the dose curve; as a rule, active = well fitted curve in the direction sought with a large enough effect; inconclusive = small, poorly fitted or top-dose-only effect, or another doubt; inactive = no such curve, though single readings can be large; an effect the other way counts as inactive or inconclusive.

CCc1cc(-c2n[nH]c(CCC(=O)O)c2-c2nc3ccccc3n2C)c(O)cc1O	none
Nc1ncccc1OCc1ccc(Br)cc1	TDP1 cell noCPT 18µM
Cc1ccc(C)c(N2CCN(CCCNC(=O)c3ccc4nc(N5CCC(C)CC5)sc4c3)CC2)c1	DT40 TDP1 CPT 15µM, TDP1 cell noCPT 9.2µM, ALOX12 inh inconclusive (no result: HT1080 IDH1KD tx, HT1080NT lethal, IL-1B inflam inh)
CCOc1ccc(CCNC(=O)C2CCN(S(=O)(=O)N3CCC(C)CC3)CC2)cc1OCC	DT40 TDP1 CPT inconclusive, TDP1 cell noCPT inconclusive
CC1=CC(C)[C@@H]2COC(c3ccc(O)cc3)[C@H]1C2C (stereo partly specified)	DT40 TDP1 CPT inconclusive, TDP1 cell noCPT inconclusive
O=C(c1cc(-c2ccncc2)nc2ccccc12)N1CCOCC1	none
CCOc1ccc2nc(NC(=O)c3cnccn3)sc2c1	DT40 TDP1 CPT 23µM, TDP1 cell noCPT 23µM
COC(=O)c1[nH]c2c(c1C)C(=O)CC(c1ccc(OC)c(OC)c1)C2 (stereo unspecified)	DT40 TDP1 CPT inconclusive (no result: ALOX12 inh)
C=CC[C@H](CC(=O)N(CCO)Cc1ccccc1)C(=O)NCCOC(=O)[C@H](CC=C)CC(=O)OC(C)(C)C	DT40 TDP1 CPT 16µM, TDP1 cell noCPT 21µM, ALOX12 inh inconclusive
COc1cccc(C(=O)OCc2ccccc2C#N)c1	none (no result: HT1080 IDH1KD tx, DT40 TDP1 CPT, TDP1 cell noCPT, HT1080NT lethal, IL-1B inflam inh)
C(=N\N1CCN(C2c3ccccc3-c3ccccc32)CC1)/c1ccncc1	DT40 TDP1 CPT inconclusive, TDP1 cell noCPT inconclusive
C(=C\c1ccccc1)/CN1CCN(c2ncnc3c2oc2ccccc23)CC1	HT1080 IDH1KD tx inconclusive, DT40 TDP1 CPT 18µM, TDP1 cell noCPT 18µM, HT1080NT lethal inconclusive
Cc1oc(-c2cccc(Cl)c2)nc1CN1CCC(C(=O)N2CCN(c3ccccn3)CC2)CC1	DT40 TDP1 CPT 23.1µM, TDP1 cell noCPT 18.4µM (no result: ALOX12 inh)
Cc1ccc(NC(=O)CCC(=O)NNC(=S)Nc2ccccc2)c(C)c1	none
CCCS(=O)(=O)NC(=O)C1(C)CCCN(C(=O)c2cc(-c3cccs3)oc2C)C1 (stereo unspecified)	none
O=C(c1ccco1)N1CCN(c2nc(C(F)(F)F)nc3c2nnn3Cc2ccccc2)CC1	HT1080 IDH1KD tx inconclusive, DT40 TDP1 CPT 18µM, TDP1 cell noCPT inconclusive, HT1080NT lethal inconclusive, IL-1B inflam inh inconclusive
COc1ccc(NC(=S)N2CCN(Cc3cccc(F)c3)CC2)c(OC)c1	DT40 TDP1 CPT 23µM, TDP1 cell noCPT 21µM
Cc1ccc(NC(=S)Nc2ccccn2)cc1C	DT40 TDP1 CPT 23µM, TDP1 cell noCPT 16µM, ALOX12 inh inconclusive
COc1cccc(OC)c1C(=O)NCCc1ccccc1	none
CC(C)(C)NC(=O)C(c1ccc(C#N)cc1)n1c(=O)c(-c2ccco2)nc2ccccc21 (stereo unspecified)	DT40 TDP1 CPT inconclusive, TDP1 cell noCPT inconclusive, ALOX12 inh inconclusive
CCc1ccccc1NC(=O)c1noc(C(C)C)c1[N+](=O)[O-]	HT1080 IDH1KD tx inconclusive, DT40 TDP1 CPT 15µM, TDP1 cell noCPT inconclusive, HT1080NT lethal inconclusive, IL-1B inflam inh inconclusive
C[C@H]1CCC(=O)N([C@H](CSc2ccc(Br)cc2)Cc2ccccc2)CC1	DT40 TDP1 CPT 18µM, TDP1 cell noCPT 29µM, IL-1B inflam inh inconclusive
C(=C\c1ccccc1)/C=N/n1c2ccccc2c2ccccc21	none (no result: HT1080 IDH1KD tx, DT40 TDP1 CPT, TDP1 cell noCPT, HT1080NT lethal, IL-1B inflam inh)
CN(CC(=O)N1CCN(CCO)CC(O)C1)Cc1ccccc1F (stereo unspecified)	none (no result: HT1080 IDH1KD tx, DT40 TDP1 CPT, TDP1 cell noCPT, HT1080NT lethal, IL-1B inflam inh)
CCOc1ccc(CCNC(=O)c2ccc(Cl)c(S(=O)(=O)N3CCOCC3)c2)cc1OCC	DT40 TDP1 CPT 21µM, TDP1 cell noCPT 23µM
O=C(CSC1=NS(=O)(=O)c2ccccc2N1)NCc1ccc(F)cc1	ALOX12 inh inconclusive
Cc1ccc(S(=O)(=O)N2CCN(C(=O)c3ccc(N4CCCCC4)c([N+](=O)[O-])c3)CC2)cc1	DT40 TDP1 CPT inconclusive, IL-1B inflam inh -62 (no result: ALOX12 inh)
CC1CC(NC(=O)NCCCCCCNC(=O)NC2CC(C)CC(C)(C)C2)CC(C)(C)C1 (stereo unspecified)	none (no result: HT1080 IDH1KD tx, DT40 TDP1 CPT, TDP1 cell noCPT, HT1080NT lethal, IL-1B inflam inh)
CN1CCC(N(C)C(=S)NC(=O)C23CC4CC(CC(C4)C2)C3)CC1	none
CCN(CC)S(=O)(=O)c1ccc(-c2csc(=Nc3cccc(C(F)(F)F)c3)n2Cc2ccc3c(c2)OCO3)cc1	DT40 TDP1 CPT inconclusive, TDP1 cell noCPT 9.2µM (no result: HT1080 IDH1KD tx, HT1080NT lethal, IL-1B inflam inh)
C[C@H]1COC(=O)[C@H](Cc2ccc(F)cc2)CC/C=C/C[C@@H](CC(=O)N[C@@H](CO)Cc2ccccc2)C(=O)N1	DT40 TDP1 CPT 12µM, TDP1 cell noCPT 16µM, ALOX12 inh inconclusive
Nc1nc(CN2CCN(C(=O)c3cc(C(F)(F)F)cc(C(F)(F)F)c3)CC2)nc2ccccc12	none (no result: HT1080 IDH1KD tx, DT40 TDP1 CPT, TDP1 cell noCPT, HT1080NT lethal, IL-1B inflam inh)
N#Cc1ccc(/C=C/C(=O)c2ccc3c(c2)OCO3)cc1	HT1080 IDH1KD tx inconclusive, DT40 TDP1 CPT 16µM, TDP1 cell noCPT 23µM, HT1080NT lethal inconclusive, IL-1B inflam inh -69
